Test results published in PubChem BioAssay AID1053 (University of Pittsburgh Molecular Library Screening Center, 2008).
“And” between values parts separate entries of the source, which are not always exact repeats. Equal entries are not always repeated.

Each compound was assayed against Serine/threonine-protein kinase PLK1 (Homo sapiens) (UniProt P53350) (assay: Plk1 polo box domain binding inhibitors, SAR follow-up, biochemical, fluorescence polarization, purchased analogs (AID 1053)). Details: Plk1 PBD fluorescence polarization peptide binding; at 20 µM; active compounds read high; call rule not given here.
Sequence of Serine/threonine-protein kinase PLK1 (Homo sapiens) (P53350 whole entry, looked up, the tested form may be a part): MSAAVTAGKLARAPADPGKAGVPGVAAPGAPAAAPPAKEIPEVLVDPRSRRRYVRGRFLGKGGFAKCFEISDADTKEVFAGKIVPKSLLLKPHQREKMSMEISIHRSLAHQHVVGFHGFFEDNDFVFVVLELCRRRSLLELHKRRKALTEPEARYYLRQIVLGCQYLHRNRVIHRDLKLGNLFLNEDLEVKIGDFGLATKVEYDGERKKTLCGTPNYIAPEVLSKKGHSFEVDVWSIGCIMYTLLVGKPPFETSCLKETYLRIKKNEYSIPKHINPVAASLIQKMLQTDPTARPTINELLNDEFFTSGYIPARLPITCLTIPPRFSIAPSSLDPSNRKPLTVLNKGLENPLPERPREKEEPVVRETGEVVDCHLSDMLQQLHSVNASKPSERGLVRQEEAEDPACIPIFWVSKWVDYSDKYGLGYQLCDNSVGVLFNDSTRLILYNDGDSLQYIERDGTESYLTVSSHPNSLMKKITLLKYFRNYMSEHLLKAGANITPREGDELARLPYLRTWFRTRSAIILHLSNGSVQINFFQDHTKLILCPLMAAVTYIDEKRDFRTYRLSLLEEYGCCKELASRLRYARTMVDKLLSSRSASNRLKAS

inhibition, inactive:
CCCCCCC(=O)N(CN1C(=O)c2ccccc2C1=O)c1ccccc1OC -57.6%
CCOC(=O)c1ccc(NC(=O)C2Cc3ccccc3C(=O)O2)cc1 (configuration not stated) -59.4%
CC(=O)N(/N=C1\Sc2ccccc2C1=O)c1ccccc1[N+](=O)[O-] 32%
CC(=O)N(/N=C1\Sc2ccccc2C1=O)c1cccc(Br)c1 20.2%
CCOC(=O)c1ccc(NC(=O)C2Oc3ccccc3OC2C)cc1 (configuration not stated) -28.8%
COc1ccc(N(CN2C(=O)c3ccccc3C2=O)C(C)=O)cc1 -43.9% and -51.6%
Cn1c(=O)[nH]c2nnc(-c3ccc(Cl)cc3)nc2c1=O 28.8%
CC(=O)N(CN1C(=O)c2ccccc2C1=O)c1ccc(C)cc1 -31.4%
CCOC(=O)c1ccc(NC(=O)C2COc3ccccc3O2)cc1 (configuration not stated) -40.6%
CCn1nc(-c2ccc(C(F)(F)F)cc2)nc2c(=O)n(C)c(=O)nc1-2 10.8%
CC(=O)N(/C=C1\Sc2ccccc2C1=O)c1cc(C(F)(F)F)ccc1Cl -73.4% and -36.2%
CCCCCC(=O)N(CN1C(=O)c2ccccc2C1=O)c1cccc(C(=O)O)c1 -10.1%
CCCCOC(=O)c1ccc(N=Cc2c(O)[nH]c(=O)[nH]c2=O)cc1 44.5%
CCn1c(N/C(O)=C/C(O)(C(F)(F)F)C(F)(F)F)nc2ccccc21 -49.9%
CCN(CC)CCOC(=O)c1ccc(NC(=O)c2cc(OC)c(OC)cc2OC)cc1 -46.3%
COc1ccccc1N(/C=C1\Sc2ccccc2C1=O)C(C)=O -288% and -274%
CCOC(=O)c1ccc(NC(=O)c2cc3ccccc3oc2=O)cc1 -10.3%
COc1ccc(N(CN2C(=O)c3cc(Cl)c(Cl)cc3C2=O)C(C)=O)cc1 -52.7%
COc1ccc(-c2nnc3[nH]c(=O)n(C)c(=O)c3n2)cc1 -45.9% and -39.6%
CCOC(=O)c1ccc(N=Cc2c(O)n(-c3ccc(C)cc3)c(=O)[nH]c2=O)cc1 -22.9%
CC(=O)N(/C=C1\Sc2ccccc2C1=O)c1cccc(C)c1 -111%
COc1ccc(-c2nc3c(=O)n(C)c(=O)nc-3n(C)n2)cc1OC 1.9%
Cn1nc(-c2ccc([N+](=O)[O-])cc2)nc2c(=O)n(C)c(=O)nc1-2 31.6%
CC(=O)N(CN1C(=O)c2ccccc2C1=O)c1ccc(Oc2ccccc2)cc1 -50%
CCOC(=O)c1ccc(NC(=O)c2cc(C)cc(C)c2)cc1 -13.8%
COc1ccc(N(/N=C2\Sc3ccccc3C2=O)C(C)=O)cc1 30.5%
CC(OC(=O)c1ccc(NC(=O)c2ccc(Br)cc2)cc1)C(=O)c1ccccc1 (configuration not stated) 0.95%
CC(=O)N(CN1C(=O)c2ccccc2C1=O)c1ccc2ccccc2c1 -49.2%
CCOC(=O)c1ccc(N=Cc2c(O)n(C)c(=O)n(C)c2=O)cc1 -54.3%
CC(=O)N(/N=C1\Sc2ccccc2C1=O)c1ccc(C)cc1C 29.2%
Cc1ccc(C(=O)CN2C=CC(=C(O)NCc3ccccc3)C=C2)cc1 -52.1%
CC(=O)N(CN1C(=O)c2ccccc2C1=O)c1ccccc1C -32.5% and -28.6%
Cn1nc(-c2ccc(F)cc2)nc2c(=O)n(C)c(=O)nc1-2 3.86%
O=C1NC(=O)C(=Cc2ccccc2OCCOc2ccccc2)C(=O)N1 -20.6%
CC(=O)N(CN1C(=O)c2ccccc2C1=O)c1cc(Br)ccc1C -56.1%
CCn1nc(-c2ccc(C)cc2)nc2c(=O)n(C)c(=O)nc1-2 16.7%
CCOC(=O)c1ccc(N=Cc2c(O)[nH]c(=O)[nH]c2=O)cc1 49.9%
